The supplement of paper PMC5919970
Counter-ions that a name gives are not always drawn. Over roughly 2,000 compounds, “fractional viability relative to vehicle” has its median near 0.91; the lowest 2% begin near 0.045. The entries come from a sample that favours the lowest values as a whole.

System: TYKNU
Assay: fractional viability relative to vehicle; TYKNU is a high-grade serous ovarian cancer line; higher = less growth inhibition
Conditions: 72 h
Procedure, shortened: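 Drug treatment lasted 72 h, with cells grown at 37 °C in 5% CO2 in RPMI 1640 supplemented with 10% FBS. Beforehand, TYKNU control cells or their lentiCRISPRv2 knockout derivatives had been seeded at 500 cells per well into drug-stamped 384-well plates carrying a ~2100-compound library at 2 or 10 μM, in duplicate. Viability came from Cell Titer Glo luminescence, with averaged duplicate treatment wells normalised to duplicate control wells in the same plate position.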

[1] = 2uM, genotype: DNM1L knockout (sgDNM1L #1)
[2] = 2uM, genotype: sgCTRLA1 (non-targeting control)
[3] = 10uM, genotype: DNM1L knockout (sgDNM1L #1)
[4] = 10uM, genotype: sgCTRLA1 (non-targeting control)

Compound	fractional viability [1]	fractional viability [2]	fractional viability [3]	fractional viability [4]
CCCCc1nc2cc(/C=C/C(=O)NO)ccc2n1CCN(CC)CC [Pracinostat (SB939)]	0.146	0.22	0.0823	0.0879
O=C1NC(=O)/C(=C/c2ccc3nccc(-c4ccncc4)c3c2)S1	0.556	0.7	0.21	0.219
CCCCCCCCCCCCCCCC[N+](C)(C)C [Cetrimonium Bromide (CTAB)]	0.311	0.295	0.0593	0.0171
CCCCCCCCCCCCCCCCO [1-Hexadecanol]	0.833	1.09	0.879	1.1
CCCCCCCCCCCC[N+](C)(C)CCOc1ccccc1 [Domiphen Bromide]	0.558	0.882	0.0673	0.0826
COc1ccc(-n2c(SCCCN3C(=O)c4cccc5cccc(c45)C3=O)nnc2-c2ccncc2)cc1	0.722	0.945	0.895	0.738
Nc1nccc(Oc2ccc(NC(=O)c3c[nH]cc(-c4ccc(F)cc4)c3=O)cc2F)c1Cl	1.09	1.05	0.598	0.808
CC1(C)CCC2=C(O1)c1ccccc1C(=O)C2=O [Beta-Lapachone]	0.128	0.0912	0.0219	0.023
CC1=CC(=O)c2ccccc2C1=O [Menadione]	0.872	1.1	0.952	0.951
N#C/C(=C(/N)Sc1ccc(N)cc1)c1ccccc1C(F)(F)F	0.881	0.905	0.626	0.785
OC[C@H]1O[C@@H](c2ccc(Cl)c(Cc3ccc(O[C@H]4CCOC4)cc3)c2)[C@H](O)[C@@H](O)[C@@H]1O	0.8	1.06	0.788	0.819
Oc1cc2c(cc1O)[C@@H]1c3ccc(O)c(O)c3OC[C@]1(O)C2 [Hematoxylin]	0.878	1.11	0.861	0.977
CCOC(=O)[C@H](CCc1ccccc1)N[C@H]1CS[C@H](c2cccs2)CN(CC(=O)O)C1=O [Temocapril HCl]	0.889	1.23	0.83	1.04
CC(C)c1cc(-c2n[nH]c(=O)n2-c2ccc3c(ccn3C)c2)c(O)cc1O [Ganetespib (STA-9090)]	0.299	0.204	0.248	0.206
Cc1[nH]c(/C=C2\C(=O)Nc3ccc(S(=O)(=O)Cc4c(Cl)cccc4Cl)cc32)c(C)c1C(=O)N1CCC[C@@H]1CN1CCCC1	0.317	0.279	0.0474	0.0167
Cc1[nH]c(/C=C2\C(=O)Nc3ccc(S(=O)(=O)N(C)c4cccc(Cl)c4)cc32)c(C)c1C(=O)N1CCN(C)CC1	1.02	0.999	0.152	0.189
CN(C)S(=O)(=O)c1ccc2c(c1)/C(=C/c1cc3c([nH]1)CCCC3)C(=O)N2	0.562	0.815	0.234	0.264
CCOC(=O)c1ccc(NC(=O)O[C@H]2[C@H](OC(=O)Nc3ccc4c(c3)OCO4)[C@@H](OC(=O)Nc3ccc4c(c3)OCO4)[C@@H](OC)O[C@@H]2CO)cc1	0.821	1.04	0.616	0.615
CCCCCCCCC/C(=C\C1=C(C)C(=O)C(OC)=C(OC)C1=O)C(=O)O	0.847	0.878	0.855	0.701

Compound	fractional viability [1]	fractional viability [2]	fractional viability [3]	fractional viability [4]
Cn1sc(=O)n(Cc2ccccc2)c1=O	0.797	0.735	0.0256	0.00748
Cc1ccc(-n2sc(=O)n(Cc3ccc(F)cc3)c2=O)cc1	0.995	1.11	0.469	0.618
O=C(NC[C@H](O)CN1CCc2ccccc2C1)c1cc(NC2COC2)ncn1	0.764	0.899	0.604	0.662
Nc1ccc(-c2ccc3ncc4ccc(=O)n(-c5cccc(C(F)(F)F)c5)c4c3c2)cn1 [Torin 2]	0.125	0.114	0.114	0.0945
COc1ccc(-c2ccc3ncc4c(c3c2)n(-c2ccc(N3CCNCC3)c(C(F)(F)F)c2)c(=O)n4C)cn1	0.0297	0.0315	0.0158	0.0115
O=C(Nc1ccc(OC(F)(F)F)cc1)c1sccc1NCc1ccnc2ccccc12	0.926	0.906	0.215	0.181
CN1CCN(c2c(F)cc3c(=O)c(C(=O)O)cn4c3c2OCN4C)CC1 [Marbofloxacin]	1.13	1.21	0.971	1.01
Cc1c(C(=O)NN2CCCCC2)nn(-c2ccc(Cl)cc2Cl)c1-c1ccc(Cl)cc1 [Rimonabant]	1.11	1.01	0.575	0.753
CNC(=O)c1ccc(Nc2ncc(C(F)(F)F)c(NCc3nccnc3N(C)S(C)(=O)=O)n2)cc1	0.702	0.772	0.213	0.179
CC(C)(O)c1ccccc1CC[C@@H](SCC1(CC(=O)O)CC1)c1cccc(/C=C/c2ccc3ccc(Cl)cc3n2)c1 [Montelukast Sodium]	0.809	1.13	0.762	1.05
CN(C)Cc1cccc(N/C(=C2\C(=O)Nc3cc(C(N)=O)ccc32)c2ccccc2)c1	1.01	0.992	1.05	0.912
CCS(=O)(=O)Nc1ccc2c(c1)/C(=C(/Nc1ccc(CN3CCCCC3)cc1)c1ccccc1)C(=O)N2 [Hesperadin]	0.316	0.329	0.0548	0.0381
COC(=O)c1ccc2c(c1)NC(=O)/C2=C(\Nc1ccc(N(C)C(=O)CN2CCN(C)CC2)cc1)c1ccccc1 [Nintedanib (BIBF 1120)]	0.903	0.889	0.152	0.147
CC#CCn1c(N2CCC[C@@H](N)C2)nc2c1c(=O)n(Cc1nc(C)c3ccccc3n1)c(=O)n2C [Linagliptin]	1.22	1.14	0.918	0.986
NC(=O)c1cn(Cc2c(F)cccc2F)nn1 [Rufinamide]	0.992	1.08	1.07	1.04
Cc1cc(C)nc(NS(=O)(=O)c2ccc(NC(=S)NC(=O)COc3ccc(Br)cc3Cl)cc2)n1	1.05	1.04	0.706	1.08
CN1CCN(c2ccc(Nc3cc(-c4cccc(-n5ccc6cc(C7CC7)cc(F)c6c5=O)c4CO)cn(C)c3=O)nc2)CC1	0.836	0.97	0.114	0.182
CCOC(=O)[C@@H](N)Cc1ccc(-c2cc(O[C@H](c3ccc(Cl)cc3-n3ccc(C)n3)C(F)(F)F)nc(N)n2)cc1 [Telotristat Etiprate (LX 1606 Hippurate)]	0.777	1.1	0.0468	0.12
